Results taken from PubChem BioAssay.
For some of these results: Measured potencies and affinities stand elsewhere. The source made the active and inactive calls.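 How the source made its calls, unless noted: active means primary screen activator hit with a dose response curve and TRPC4 channel activation at any tested dose; inactive means no activation, no dose response, or not a primary hit.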

Tests used:
[1] = test system: TRPC4 beta (transient receptor potential cation channel C4), mouse; test: activators of mouse TRPC4 channel, confirmation, cell-based, Fluo4 calcium, HEK293 TRPC4beta/mu-opioid, duplicates, 10 µM (AID 2426;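 active means fluorescence ratio normalized to control raised more than 50% in primary screen plus both repeat runs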); conditions: Fluo4 calcium fluorescence, at 10 µM; stronger effect = higher value
[2] = test system: transient receptor potential cation channel C4 beta (TRPC4), mouse; test: activators of mouse TRPC4 channel, confirmation, cell-based, second round, Fluo4, HEK293 TRPC4beta/mu-opioid, 1 µM (AID 2461;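 active means primary screen active and over 50% activation in each of two duplicate runs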); conditions: Fluo4 calcium fluorescence, at 1 µM; stronger effect = higher value
[3] = test system: TRPC4 (transient receptor potential cation channel C4 beta), mouse; test: positive allosteric modulators of mouse TRPC4, confirmation, cell-based, second round, Fluo-4, HEK293 TRPC4beta/mu-opioid, 1 µM (AID 2554;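 active means primary screen hit whose fluorescence ratio, in both repeats, exceeds the weak agonist control mean by 3 SD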); conditions: DAMGO EC20, Fluo-4 calcium flux, at 1 µM; stronger effect = higher value
[4] = test system: TRPC4 beta (transient receptor potential cation channel C4), mouse; test: positive allosteric modulators of mouse TRPC4, confirmation, cell-based, Fluo-4, HEK293 TRPC4beta/mu-opioid (AID 2555;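 active means primary screen hit whose calcium fluorescence ratio, in both repeats, exceeds the weak agonist control mean by 3 SD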); conditions: DAMGO EC20, Fluo-4 calcium flux, at 10 µM; stronger effect = higher value
[5] = biological target: Short transient receptor potential channel 4 (Mus musculus) (UniProt Q9QUQ5); test: inhibitors of mouse TRPC4 channel, confirmation, cell-based, Fluo4, HEK293 TRPC4beta/mu-opioid (AID 2636;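 active means calcium signal cut by more than 3 SD below the full-agonist control yet still positive, in both repeats and the earlier primary screen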); conditions: DAMGO, Fluo4 calcium flux, at 10 µM; stronger effect = higher value
Chain of Short transient receptor potential channel 4 (Mus musculus) (Q9QUQ5 whole entry, looked up): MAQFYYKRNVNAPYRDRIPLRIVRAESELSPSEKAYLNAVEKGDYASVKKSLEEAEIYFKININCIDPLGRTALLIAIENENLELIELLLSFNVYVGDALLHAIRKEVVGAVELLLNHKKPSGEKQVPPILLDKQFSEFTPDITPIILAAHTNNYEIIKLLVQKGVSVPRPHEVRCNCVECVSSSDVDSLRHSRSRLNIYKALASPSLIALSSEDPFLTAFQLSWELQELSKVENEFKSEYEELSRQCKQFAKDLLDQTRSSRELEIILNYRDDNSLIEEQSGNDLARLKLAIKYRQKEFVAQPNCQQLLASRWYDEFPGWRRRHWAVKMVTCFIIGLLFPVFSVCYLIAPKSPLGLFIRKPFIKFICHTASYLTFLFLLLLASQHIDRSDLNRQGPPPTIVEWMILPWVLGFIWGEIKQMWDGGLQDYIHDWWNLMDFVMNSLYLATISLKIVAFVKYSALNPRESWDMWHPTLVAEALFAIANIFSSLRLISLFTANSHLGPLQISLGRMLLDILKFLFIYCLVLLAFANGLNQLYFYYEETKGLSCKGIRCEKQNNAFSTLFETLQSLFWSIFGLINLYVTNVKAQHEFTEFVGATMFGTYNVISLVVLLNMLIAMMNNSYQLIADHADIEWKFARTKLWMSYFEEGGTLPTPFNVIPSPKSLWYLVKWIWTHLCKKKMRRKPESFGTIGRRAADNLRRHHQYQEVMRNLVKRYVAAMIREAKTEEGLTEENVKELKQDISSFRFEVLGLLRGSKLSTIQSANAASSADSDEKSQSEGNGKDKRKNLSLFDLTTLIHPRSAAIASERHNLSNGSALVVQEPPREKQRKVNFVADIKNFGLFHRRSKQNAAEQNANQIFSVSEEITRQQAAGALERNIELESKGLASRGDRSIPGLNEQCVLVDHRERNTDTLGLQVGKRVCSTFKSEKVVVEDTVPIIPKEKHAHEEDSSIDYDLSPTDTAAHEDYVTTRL

[6] = biological target: Short transient receptor potential channel 4 (Mus musculus) (UniProt Q9QUQ5); test: inhibitors of mouse TRPC4 channel, confirmation, cell-based, second round, Fluo4, HEK293 TRPC4beta/mu-opioid, 1 µM (AID 2637;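 active means calcium signal ratio cut to more than 3 SD under the fully stimulated control mean yet still positive, in both repeats and the primary screen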;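 on inhibition: percent of integrated ratio relative to wells lacking test compound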); conditions: Fluo4 calcium flux, DAMGO, at 1 µM; stronger effect = higher value
[7] = biological target: Short transient receptor potential channel 4 (Mus musculus) (UniProt Q9QUQ5); test: mouse TRPC4 channel activators, dose response, cell-based, HEK293 TRPC4/mu-opioid, Fluo-4 calcium (AID 434937); conditions: HEK293 TRPC4 cells, Fluo-4 calcium fluorescence ratio; series mostly up to 20 µM
[8] = biological target: Short transient receptor potential channel 4 (Mus musculus) (UniProt Q9QUQ5); test: TRPC4 positive allosteric modulators, dose response, cell-based, HEK293 TRPC4/mu-opioid, Fluo-4 calcium, EC20 DAMGO (AID 434941;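 active means earlier screen potentiator hit that boosts the TRPC4 ion channel at some dose, with a dose response; inactive means no potentiation, no dose response, or not a prior hit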;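 further: calcium entry triggered by an EC20 dose of DAMGO at the co-expressed mu-opioid receptor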); conditions: HEK293 TRPC4/mu-opioid cells, Fluo-4 calcium fluorescence; series mostly up to 20 µM
[9] = biological target: Short transient receptor potential channel 6 (Mus musculus) (UniProt Q61143); test: inhibition of mouse TRPC6 channel, confirmation, selectivity assay for TRPC4 inhibitor project, cell-based, HEK293, membrane potential dye, duplicate (AID 434948;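 active means active in primary screen and both duplicates, each dropping signal beyond three positive-control SD with fluorescence still positive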); conditions: HEK293 TRPC6, membrane potential dye fluorescence, at 10 µM, stimulated with maximal-effect acetylcholine; stronger effect = higher value
Chain of Short transient receptor potential channel 6 (Mus musculus) (Q61143 whole entry, looked up): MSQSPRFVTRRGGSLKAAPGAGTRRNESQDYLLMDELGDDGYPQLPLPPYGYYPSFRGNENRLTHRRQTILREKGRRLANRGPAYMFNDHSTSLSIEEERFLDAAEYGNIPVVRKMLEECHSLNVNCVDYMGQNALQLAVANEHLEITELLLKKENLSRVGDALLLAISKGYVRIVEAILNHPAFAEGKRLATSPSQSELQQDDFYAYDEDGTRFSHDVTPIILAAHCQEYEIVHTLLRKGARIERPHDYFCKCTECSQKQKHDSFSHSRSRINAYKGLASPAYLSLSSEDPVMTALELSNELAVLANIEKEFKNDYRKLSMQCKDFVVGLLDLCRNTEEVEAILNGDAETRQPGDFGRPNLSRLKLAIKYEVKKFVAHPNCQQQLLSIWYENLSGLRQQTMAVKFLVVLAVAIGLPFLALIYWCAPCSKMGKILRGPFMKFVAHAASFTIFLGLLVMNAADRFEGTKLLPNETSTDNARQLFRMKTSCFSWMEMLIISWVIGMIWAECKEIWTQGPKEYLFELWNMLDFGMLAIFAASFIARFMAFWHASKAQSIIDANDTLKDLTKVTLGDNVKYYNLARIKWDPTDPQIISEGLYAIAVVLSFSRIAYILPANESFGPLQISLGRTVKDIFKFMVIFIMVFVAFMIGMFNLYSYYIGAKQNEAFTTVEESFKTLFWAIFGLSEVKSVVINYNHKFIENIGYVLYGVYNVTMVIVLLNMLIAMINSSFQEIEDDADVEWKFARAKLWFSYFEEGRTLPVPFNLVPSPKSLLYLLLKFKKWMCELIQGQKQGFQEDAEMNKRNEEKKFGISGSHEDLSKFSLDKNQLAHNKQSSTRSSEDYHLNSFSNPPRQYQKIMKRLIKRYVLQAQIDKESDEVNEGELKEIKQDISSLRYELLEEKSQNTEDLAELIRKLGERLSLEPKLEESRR

[10] = biological target: Short transient receptor potential channel 6 (Mus musculus) (UniProt Q61143); test: activation of mouse TRPC6 channel, confirmation, selectivity assay for TRPC4 activator project, cell-based, HEK293, membrane potential dye, duplicate (AID 434950;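 active means membrane potential signal rise above negative control mean plus 3 SD in both duplicates, also active in the earlier TRPC4 screen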); conditions: HEK293 TRPC6, membrane potential fluorescence, at 10 µM; stronger effect = higher value
[11] = biological target: Short transient receptor potential channel 6 (Mus musculus) (UniProt Q61143); test: TRPC6 potentiation by TRPC4 potentiator hits, confirmation, selectivity assay for TRPC4 potentiator project, HEK293 cells, membrane potential dye, duplicate (AID 434952;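 active means compound raising the membrane signal above positive-control mean plus 3 SD in both repeats, and a primary screen hit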); conditions: HEK293 TRPC6, membrane potential dye fluorescence, at 10 µM, maximal acetylcholine added after compound; stronger effect = higher value
[12] = biological target: Short transient receptor potential channel 4 (Mus musculus) (UniProt Q9QUQ5); test: calcium flux activators in TRPC4/5HT1a cells, counter-screen for TRPC4 activator project, cell-based, second counter screen, HEK293 TRPC4/5HT1a, Fluo-4 (AID 434977;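 active means calcium signal rise above buffer-control mean plus 5 SD in both duplicates, and also a hit in the primary screen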); conditions: Fluo-4 calcium flux, at 10 µM; stronger effect = higher value
[13] = calcium flux inhibitors in TRPC4/5HT1a cells, confirmation, counter-screen for TRPC4 inhibitor project, cell-based, second counter screen, HEK293 TRPC4/5HT1a, Fluo-4 (AID 434978;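 active means primary screen active whose calcium signal fell more than 3 SD beyond the full-serotonin control mean in both duplicate plates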); conditions: Fluo-4 calcium flux, at 10 µM, serotonin added to trigger calcium flux; stronger effect = higher value
[14] = test system: TRPC4 (mouse), co-expressed with 5HT1a in HEK293; test: calcium flux potentiators in TRPC4/5HT1a cells, confirmation, counter-screen for TRPC4 potentiator project, cell-based, second counter screen, HEK293 TRPC4/5HT1a, Fluo-4 (AID 434979;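 active means signal rise over 3 SD above mean of control wells given weak agonist, in both repeats and first screen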); conditions: Fluo-4 calcium flux, at 10 µM, serotonin added at its EC20 dose; stronger effect = higher value
[15] = calcium flux activation in mu-opioid HEK293 cells, confirmation, counter-screen for TRPC4 activator project, cell-based, HEK293 mu-opioid receptor line (AID 449723;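 active means hit in primary screen, with calcium signal over 5 SD above buffer well mean in both duplicates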;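 further: counter screen cells carry the mu-opioid receptor alone and lack TRPC4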); conditions: Fluo-4 calcium fluorescence, at 10 µM; stronger effect = higher value
[16] = calcium flux enhancement in mu-opioid HEK293 cells, confirmation, counter-screen for TRPC4 allosteric potentiator project, cell-based, HEK293 mu-opioid receptor line (AID 449724;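 active means calcium signal rise more than 3 SD above the low-dose agonist control mean, in both duplicate plates and the primary screen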); conditions: Fluo-4 calcium flux, at 10 µM, compound added before EC20 DAMGO stimulus; stronger effect = higher value

Measured: inhibition

CCCCc1nc2ccccc2c(N)c1CCC (tested in a mixture with another compound)
active: [5] 96% | [6] 69% | [9] 18% | [13] 32.6%
inactive: all other assays above

O=C(OC1C2CCC1C1CN(CCc3ccccc3)CC12)c1ccccc1 (stereo not drawn)
active: [6] 44%
inactive: all other assays above

CC(COc1ccccc1)N1CCC(CO)(Cc2ccccc2)CC1 (stereo not drawn)
active: [5] 96% | [13] 22.9%
inactive: all other assays above

CCOc1ccc2ccccc2c1CNCCc1ccc(S(N)(=O)=O)cc1
active: [5] 92% | [13] 35.5%
inactive: all other assays above

O=C(CCCSc1nc2ccccc2[nH]1)NCc1ccccc1Cl
active: [5] 88% | [6] 46% | [13] 27.7%
inactive: all other assays above

Cc1ccccc1CN1CCCC(C(=O)Nc2ccccc2Oc2cccnc2)C1 (stereo not drawn)
active: [5] 88% | [6] 51% | [13] 39.9%
inactive: all other assays above

CCN(CC)c1ncnc2scc(C3COc4ccccc4O3)c12 (stereo not drawn)
active: [5] 86% | [13] 33%
inactive: all other assays above

CCOc1ccc2c(C)nc(NC3=NC(C)(C)C=C(C)N3)nc2c1
active: [5] 96% | [6] 37%
inactive: all other assays above

Cc1cccc(N2CCN(Cc3ccoc3)CC2)c1C
active: [5] 72% | [13] 25.2%
inactive: all other assays above

CC(C)=CCCC(C)CN1CCC(n2nccc2NC(=O)C2CCCC2)CC1 (stereo not drawn)
active: [5] 99% | [6] 63% | [13] 38%
inactive: all other assays above

c1ccc(COC(CN2CCCCCC2)CN2CCCCCC2)cc1
active: [5] 93% | [13] 31.1%
inactive: all other assays above

CCN(CC)c1nc2ccccc2c(N)c1-c1ccccc1
active: [5] 89% | [9] 37.5% | [13] 33.1%
inactive: all other assays above

O=C(COC(=O)c1c(Cl)cccc1Cl)Nc1ccccc1Br
active: [5] 71% | [13] 29.5%
inactive: all other assays above

Cc1ccc(Cn2c(Cc3ccccc3)nc3ccccc32)cc1
active: [6] 64% | [13] 7.29%
inactive: all other assays above

Cc1ccc(NC(=S)N(CCCN(C)C)Cc2cc3cc4c(cc3[nH]c2=O)OCO4)c(C)c1
active: [5] 96% | [6] 70% | [13] 14.4%
inactive: all other assays above

CCCn1c(NCc2ccc(C)o2)nc2ccccc21
active: [5] 70% | [13] 30%
inactive: all other assays above

O=C(COC(=O)Cn1cnc2ccccc2c1=O)Nc1ccccc1Sc1ccc(Cl)cc1
active: [5] 62% | [6] 43% | [13] 26.1%
inactive: all other assays above

N#Cc1c(NC(=O)C2CC(Cl)=CCC2C(=O)O)sc2c1CCCCC2 (stereo not drawn)
active: [5] 51% | [13] 18.6%
inactive: all other assays above

Cc1cccc(C)c1N1CCc2cn[nH]c21
active: [5] 84% | [13] 31.5%
inactive: all other assays above

Cc1nn(-c2ccccc2)c(Cl)c1CN(C(=O)CCl)c1ccc(Cl)cc1
active: [5] 93% | [6] 69% | [13] 2.77%
inactive: all other assays above

Cc1cccc(CN2CCCC(C(=O)Nc3ccccc3Oc3cccnc3)C2)c1 (stereo not drawn)
active: [5] 92% | [13] 35.8%
inactive: all other assays above

O=c1oc2ccccc2c(Nc2ccccc2)c1CN1CCCCC1
active: [5] 84% | [6] 46%
inactive: all other assays above

Cc1cc2[nH]c3ccccc3c2c(C)n1
active: [5] 87% | [9] 41.5% | [13] 20.3%
inactive: all other assays above

CN1CCN(c2nc3c(c(=O)n(C)c(=O)n3C)n2CC(=O)C23CC4CC(CC(C4)C2)C3)CC1
active: [5] 92% | [6] 63% | [13] 17%
inactive: all other assays above

CCOc1cc(CNC2CCCC2)cc(Cl)c1OCc1ccccc1
active: [5] 76% | [13] 33%
inactive: all other assays above

CCOC(=O)c1c(N)sc(C(O)(C(F)(F)F)C(F)(F)F)c1-c1ccccc1
active: [5] 66% | [13] 36.8%
inactive: all other assays above

Cc1ncsc1CCOC(=O)C12CC3CC(CC(C3)C1)C2
active: [5] 94% | [13] 17.8%
inactive: all other assays above

Cc1ccccc1OCCn1c(C)nc2ccccc21
active: [5] 36% | [6] 57% | [13] 13.3%
inactive: all other assays above
